Screening results: PubChem BioAssay, several laboratories
Shown are actives, neighbours in structure and some others; about 6.9% of the full set was active somewhere.
NR3A LBD binder – modulates the human NR3A ligand-binding domain; hit rate 2.5% among 340,000; NR3A LBD differential scanning fluorimetry, Tm shift; 0% = protein alone, 100% = glycine-bound protein; Tm shift relative to glycine control, % at 25 µM; AID 1259313;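 active = melting temperature shift of at least 10% of the positive control shift, at one fixed dose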
CSC inhib – blocks cancer stem cells; cancer stem cell-like cells viability, luminescence; inhibition, % at 7.5 µM; hit rate 1.1% among 300,000; AID 2717; in the data active = inhibition above about 75%; inconclusive = no clear call, values can overlap the other calls; tested in HMLE shEcad cells
SKKanGAS inh – blocks kanamycin growth of S. pyogenes SKKanGAS strain; hit rate 1.3% among 300,000; BacTiter-Glo, 6 h; inhibition, % at 7.5 µM;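 active = mean replicate score, as percent of positive control median, at least 50; inconclusive = mean below 50 but one replicate at or above 50; inactive = mean and every replicate below 50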;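 note: strain carries kanamycin resistance gene driven by streptokinase promoter and grows in 40 µg/ml kanamycin; loss of luminescence reflects streptokinase promoter inhibition or plain growth inhibition; 0% = median of DMSO wells and 100% = positive control at its reference dose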
Mdm2-MdmX inh – human Mdm2/MdmX binding inhibition | inhibition, % at 8 µM | SaOS-2 split-luciferase Mdm2/MdmX complementation, luminescence | hit rate 3% among 330,000 | AID 485346;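 active = inhibition of at least 50% at 8 µM in the primary screen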
Target sequence (O15151 whole entry, looked up): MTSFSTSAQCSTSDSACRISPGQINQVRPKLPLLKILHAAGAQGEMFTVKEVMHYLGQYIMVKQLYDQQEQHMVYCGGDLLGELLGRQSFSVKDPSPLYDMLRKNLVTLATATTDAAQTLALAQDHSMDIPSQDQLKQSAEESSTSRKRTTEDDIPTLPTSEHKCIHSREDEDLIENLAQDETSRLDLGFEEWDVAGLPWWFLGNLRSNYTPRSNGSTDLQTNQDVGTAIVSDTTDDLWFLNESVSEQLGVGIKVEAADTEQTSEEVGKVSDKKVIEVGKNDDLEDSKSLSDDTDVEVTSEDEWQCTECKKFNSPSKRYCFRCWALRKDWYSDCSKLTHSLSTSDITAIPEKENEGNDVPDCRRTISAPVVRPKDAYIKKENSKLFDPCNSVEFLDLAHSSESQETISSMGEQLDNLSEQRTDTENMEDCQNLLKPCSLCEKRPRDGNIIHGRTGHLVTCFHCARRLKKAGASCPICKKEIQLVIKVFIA
Target sequence (Q00987 whole entry, looked up): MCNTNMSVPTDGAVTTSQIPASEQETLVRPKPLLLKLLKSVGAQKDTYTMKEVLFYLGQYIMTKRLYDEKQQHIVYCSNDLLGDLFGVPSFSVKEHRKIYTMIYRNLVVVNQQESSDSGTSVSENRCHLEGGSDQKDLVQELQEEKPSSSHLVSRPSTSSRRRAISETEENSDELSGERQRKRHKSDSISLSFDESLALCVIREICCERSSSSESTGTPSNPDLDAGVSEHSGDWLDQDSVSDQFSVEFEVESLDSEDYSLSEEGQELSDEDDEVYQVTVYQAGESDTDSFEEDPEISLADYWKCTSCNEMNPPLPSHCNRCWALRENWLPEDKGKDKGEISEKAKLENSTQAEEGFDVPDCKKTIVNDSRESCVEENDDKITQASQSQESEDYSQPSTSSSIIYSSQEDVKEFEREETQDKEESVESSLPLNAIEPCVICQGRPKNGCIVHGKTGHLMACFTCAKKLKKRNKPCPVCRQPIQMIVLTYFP
MPTP block – permeability transition pore inhibition; AID 602449; hit rate 1.4% among 360,000; inhibition, % at 10 µM; isolated mouse mitochondria, Ca2+ swelling absorbance, 30 min;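 active = inhibition of 50% or more, scaled per plate between neutral and stimulator controls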;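 note: 0% = DMSO wells given calcium and 100% = 1 mM EGTA wells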
Beta cell apopt – beta cell apoptosis inhibition. INS-1E cytokine-induced death, ATP luminescence, 48 h; percent of positive-control rescue, neutral wells zero. protection from apoptosis, % (test concentration not listed). hit rate 0.8% among 300,000. AID 435005;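 active = Every replicate reaches about 75%, or at least half do and their mean reaches it too, limit read from the data; inconclusive = At least half of replicates reach the limit but their mean does not; inactive = Under half of replicates reach the limit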;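 note: 0% = cytokine-treated negative control wells and 100% = positive control rescue; higher means more ATP so stronger rescue from cytokine killing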
Mdm2 MdmX conf – human Mdm2/MdmX binding inhibition, confirmed | shares compounds with Mdm2-MdmX inh | luminescent assay | inhibition, % at 8 µM | hit rate 55% among 10,000; in the data active = inhibition above about 40%
FLuc counter – counter-screen for Mdm2/MdmX inhibitors: full-length luciferase | hit rate 77% among 6,200 | SaOS-2 full-length luciferase counterscreen, luminescence | inhibition, % at 8 µM | shares compounds with Mdm2-MdmX inh;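 active = mean inhibition at 8 µM reaching about 37%, which flags the compound as non-specific, limit read from the data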;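 note: p53-null SaOS-2 cells with luciferase driven by a doxycycline-inducible promoter; compound on cells about two nights before reading with doxycycline added after day one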
Numbers without * were called inactive; u = inconclusive; x = no result shown.

SMILES | NR3A LBD binder | CSC inhib | SKKanGAS inh | Mdm2-MdmX inh | MPTP block | Beta cell apopt | Mdm2 MdmX conf | FLuc counter
Nc1ncc([N+](=O)[O-])c(N2CCCCCC2)n1 | 0 | -5 | 1 | 75* | 0 | -26 | 73* | 49*
O=c1oc2ccccc2cc1-c1csc(Nc2nc3c(F)cccc3s2)n1 | 23* | 48 | 11 | 70* | 39 | x | 70* | 107*
Cc1cccc(C(=O)Nc2nc(C)c(C(=O)Nc3ccc4c(c3)CCC4)s2)c1 | 28* | x | 42 | 58* | 1 | x | 43* | 53*
COc1ccc(CCc2cc(OC)cc(=O)o2)cc1 | -2 | -3 | 2 | 15 | 0 | x | x | x
O=C(CSc1nc2ccc(NC(=O)CSc3nnnn3Cc3ccccc3)cc2s1)Nc1ccccc1 | 17* | -10 | 5 | 50* | 13 | x | 15 | x
COc1ccc(C2=NN(C(=O)COc3ncnc4ccccc34)C(c3ccco3)C2)cc1 (stereo not given) | 0 | -1 | 4 | 35 | -2 | 0 | x | x
CCOC1=C2[C@@H](CN(S(=O)(=O)c3ccc(C)cc3)[C@H]2c2cccc3ccccc23)[C@H]2C(=O)N(C)C(=O)[C@H]2C1 | x | x | x | x | -3 | x | x | x
COc1ccccc1N1CCN(C(=O)c2cc3c(C)nc4ccccc4c3o2)CC1 | -2 | -12 | 27 | 54* | 1 | 37 | 20 | x
N/C(=N\OC(=O)c1ccc2ccccc2c1)c1cccc([N+](=O)[O-])c1 | 35* | -10 | -2 | 83* | 0 | -7 | 4 | x
Cc1ccc2c(c1)C(=O)C(=O)N2Cc1ccc(Cl)cc1 | -1 | 40 | x | 68* | -1 | -3 | 24 | x
CCCc1nnn(S(=O)(=O)c2ccc([N+](=O)[O-])cc2)c1CCC | -3 | x | x | x | -1 | x | x | x
CC(Oc1ccc2ccc(=O)oc2c1)C(=O)NCCN1CCOCC1 (stereo not given) | 2 | 0 | 1 | -1 | 0 | 5 | x | x
NCCCn1c(C(=O)c2cc(Cl)c(N)c(Cl)c2)c2ccc([N+](=O)[O-])cc2[n+]1[O-] | -5 | 51 | 63* | 66* | 0 | 87* | 54* | 63*
C=CCOc1ccc(C(=O)/C=C2/C(=O)Nc3ccccc32)cc1 | 0 | 25 | 7 | 52* | 0 | 9 | 16 | x
Cc1c(C#N)c(NC(=O)CCl)n(Cc2ccc(F)cc2)c1C | 1 | 15 | 0 | 89* | 0 | -4 | 51* | 43*
Cc1ccc(-c2nc3ncccc3o2)cc1NC(=O)Cc1ccc(Cl)cc1 | 0 | x | -1 | 93* | 0 | 6 | 26 | x
COc1cccc(NC(=S)N2CCC(C(=O)c3ccc(F)cc3)CC2)c1 | 2 | x | x | x | 0 | x | x | x
Cc1ccc(Cn2ncc(Cl)c(Cl)c2=O)cc1 | 0 | -8 | -1 | 80* | 3 | -14 | 51* | 5
CCOc1cc(C2C(C#N)=C(N)OC(C)=C2C(C)=O)c(Br)c(Br)c1OC(C)C (stereo not given) | -3 | 41 | 2 | 64* | 8 | 5 | 47* | 49*
O=C(c1ccccc1)c1nn(-c2ccccc2)c(=O)cc1-c1ccccc1 | x | x | x | x | 1 | x | x | x
O=C(N/N=C/c1ccncc1)c1ccc(COc2cccc3cccnc23)cc1 | 3 | 1 | -6 | 29 | -1 | -5 | x | x
Cc1[nH]c(C)c(S(=O)(=O)N2CCN(c3cccc(Cl)c3)CC2)c1C(=O)N1CCCCC1 | 3 | 21 | 0 | 46 | -3 | x | x | x
CN(C)CCCn1cnc2c(c1=N)C(c1ccccc1)c1ccc3ccccc3c1O2 (stereo not given) | 1 | 104* | 0 | 100* | -4 | 98* | 100* | 52*
CCOC(=O)CC(N)c1cccc([N+](=O)[O-])c1 (stereo not given) | 3 | 8 | 0 | 12 | 0 | 3 | x | x
CCCCN1C=CC(=C2C(=O)c3ccccc3C2=O)C=C1 | -1 | 68 | 26 | 84* | 0 | 38 | 79* | 53*
SMILES | NR3A LBD binder | CSC inhib | SKKanGAS inh | Mdm2-MdmX inh | MPTP block | Beta cell apopt | Mdm2 MdmX conf | FLuc counter
Cc1cc(C)c2c(n1)sc1c(O)cc(=O)[nH]c12 | -3 | 3 | 5 | 16 | -2 | x | x | x
CC(=O)Nc1ccc(N=Cc2c(O)c(C(=O)Nc3ccccc3)cc3ccccc23)cc1 | 8 | 98* | 61* | 78* | x | 12 | 37 | 104*
COc1ccccc1/C=C1/SC(=S)N(CCC(=O)Nc2cccnc2)C1=O | -4 | 15 | 23 | 29 | -2 | -5 | x | x
CCN1C(=O)Nc2cccc3cccc1c23 | 0 | 4 | -7 | 84* | 1 | -10 | 62* | 57*
CCCSc1nnc(Sc2nnnn2-c2ccccc2)s1 | 2 | 53 | 3 | 66* | 0 | x | 64* | 56*
COc1ccc(-c2n[nH]c3c2CN(C(=O)c2ccc(OC)c(OC)c2)CC3)cc1 | 0 | 41 | -5 | 58* | 1 | 4 | 58* | 55*
Cc1ccc(NC2C(=O)NC(=O)NC2=O)cc1 | 3 | x | x | x | -1 | x | x | x
Cc1ccc(-c2csc(NC(=S)NC(=O)c3cccs3)n2)cc1 | 3 | 9 | -7 | 29 | 5 | 2 | x | x
CCOc1ccc(NC(=O)CN(C)C(=O)c2ccc(OCC(=O)N3CCOCC3)c(OC)c2)cc1OCC | 2 | x | x | x | -1 | x | x | x
O=C(OCc1nc(-c2ccccc2Cl)no1)c1ccco1 | 1 | x | x | -35 | -1 | -11 | x | x
O=C(CCl)N(c1ccccc1)C1CCS(=O)(=O)C1 (stereo not given) | 0 | 52 | -3 | 99* | 1 | -4 | 93* | 55*
CCn1c2ccccc2c2cc(NC(=O)c3ccc(=O)oc3)ccc21 | 5 | 4 | 12 | 34 | 10 | -8 | x | x
CCN1CCc2c(sc(NC(=O)c3ccc(S(=O)(=O)N(C)c4ccccc4)cc3)c2C(=O)NC)C1 | 6 | 42 | 10 | 59* | 0 | 6 | 33 | x
COc1cccc(CC2(CO)CCCN(Cc3[nH]c4ccc(C)cc4c3C)C2)c1 (stereo not given) | -4 | 53 | -1 | 63* | 4 | -2 | 20 | x
Nc1nc(N)nc(Cc2ccccc2O)n1 | 1 | -14 | x | 13 | -1 | -8 | x | x
CCN1CCN(CCCNC(=O)c2ccc3c(c2)NC(=O)c2ccccc2S3)CC1 | 0 | -3 | 1 | -1 | -2 | -6 | x | x
Cc1cc(C)cc(NC(=S)N2C3CCCC2CC(NC(=O)C2CC2)C3)c1 (stereo not given) | 0 | x | -4 | 2 | 0 | -4 | x | x
Cc1cccc(CS(=O)(=O)Cc2ccc(C(=O)NCc3cccs3)o2)c1 | -1 | 0 | -7 | 4 | 0 | 3 | x | x
